Source: PubChem BioAssay (National Center for Advancing Translational Sciences (NCATS))
TGFb SMAD3 inh = inhibitors of TGF-b signaling. hit rate 1.2% among 410,000. HepG2 CAGA-GFP TGF-b/SMAD3 reporter, GFP fluorescence, 18 h; TGF-beta stimulated, 500 pg/mL final. Potency, µM (top dose mostly 46.1 µM), inactives show at the highest dose activity, negative = inhibition, actives largely listed as inhibitors; also: potency is read from the fitted curve at half-maximal effect; % is scaled to controls: 0 for no effect and ±100 for the full control effect; nearly all actives have a fitted effect of over 65% in size
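Using HEPG2 CAGA-GFP reporter cells at 1000 cells/well, we pinned test compounds, stimulated with recombinant TGF-beta (500 pg/mL final) and measured total well GFP after 18 h.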
HepG2 viability = kills HepG2 cells in TGF-b inhibitor counter-screen | HepG2 CAGA-GFP viability, ATP luminescence, 18 h | Potency, µM (highest dose often 46.1 µM), inactives show at the highest dose activity change, negative = cytotoxicity, usual class: cytotoxic | hit rate 0.76% among 410,000 | AID 588856; also: potency is read from the fitted curve at half-maximal effect
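HepG2 CAGA-GFP cells (1000/well, DMEM with 1% FBS) received compound, then TGF-beta at 500 pg/mL final, and were incubated 18 hours at 37 degrees C. Viability was read by CellTiter-Glo luminescence. Media-only wells were set as complete cell-killing and DMSO as no toxicity.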
IL-1B inflam inh = blocks inflammasome-driven IL-1 beta release; THP-1 LPS/ATP IL-1B secretion, AlphaLISA, 16 h; stronger effect = lower value; hit rate 4.7% among 360,000; AID 743279; activity change, % at 57.5 µM; in the data active = activity change below about -50%; inconclusive = mostly about -30% to -49%; also: % is scaled to controls: 0 for no effect and ±100 for the full control effect
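THP-1 cells pretreated 1 hr with compounds (up to 57.5 uM final), then stimulated with LPS (250 ng/mL final) plus ATP (1.25 mM final); secreted IL-1B measured by AlphaLISA after 16 hr, decreased signal indicating inhibition.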
ASM inhibitor = blocks human secretory acid sphingomyelinase; placental ASM, HMU-PC fluorogenic substrate, 60 min; Potency, µM (series often up to 57.5 µM), for the others: top-dose activity change, negative = inhibition, usual class: inhibitors; hit rate 0.006% among 340,000; AID 504937; also: potency is read from the fitted curve at half-maximal effect
Target sequence (P17405 47-631 limits assumed): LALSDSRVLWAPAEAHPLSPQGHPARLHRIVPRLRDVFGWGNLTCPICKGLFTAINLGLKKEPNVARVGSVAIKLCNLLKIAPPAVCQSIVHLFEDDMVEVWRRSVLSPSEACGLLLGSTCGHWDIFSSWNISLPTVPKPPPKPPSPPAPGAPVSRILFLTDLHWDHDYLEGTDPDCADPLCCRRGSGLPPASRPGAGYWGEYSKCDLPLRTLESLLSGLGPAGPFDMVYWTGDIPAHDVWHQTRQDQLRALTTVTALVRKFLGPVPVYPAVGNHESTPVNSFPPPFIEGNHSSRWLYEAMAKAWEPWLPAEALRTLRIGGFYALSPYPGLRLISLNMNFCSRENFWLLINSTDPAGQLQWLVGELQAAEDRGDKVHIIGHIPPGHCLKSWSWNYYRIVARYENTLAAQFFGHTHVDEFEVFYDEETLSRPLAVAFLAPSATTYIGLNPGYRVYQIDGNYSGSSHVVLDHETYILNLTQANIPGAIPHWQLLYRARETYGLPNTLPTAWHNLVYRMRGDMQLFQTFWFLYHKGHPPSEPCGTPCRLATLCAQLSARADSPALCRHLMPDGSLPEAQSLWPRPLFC
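HMU-PC0 cleavage (9 uM final) by human placental ASM, 60 min at 37 °C following 10 min compound exposure at RT; stopped at pH 10, fluorescence Ex 386/Em 447 nm.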
TDP1 cell CPT = growth inhibition of DT40 Tdp1-/-;hTDP1 cells with camptothecin (screen for TDP1 inhibitors); Potency, µM (titrated, usually from 46.2 µM), for the others: top-dose activity change, negative = growth inhibition, hits mostly inhibitors; AID 686979; hit rate 12% among 420,000; chicken DT40 Tdp1-/-;hTDP1 cells + 20 nM CPT, ATP luminescence, 48 h; also: potency is read from the fitted curve at half-maximal effect; % is scaled to controls: 0 for no effect and ±100 for the full control effect; nearly all actives have a fitted effect of over 55% in size
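Cell growth measured by CellTiter-Glo luminescence after a minimum 48 h, 37 C compound exposure with 20 nM CPT in Tdp1-knockout DT40 cells stably expressing hTDP1, seeded 400/well; qHTS titration format.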
DT40 TDP1 no CPT = qHTS for Inhibitors of human tyrosyl-DNA phosphodiesterase 1 (TDP1): qHTS in cells in absence of CPT; DT40 Tdp1-/- hTDP1 cells, no CPT, ATP luminescence, 48 h; Potency, µM (doses to about 46.2 µM), inactives show at the top dose activity change, negative = growth inhibition, most hits filed as inhibitors; hit rate 15% among 420,000; also: potency is read from the fitted curve at half-maximal effect; % is scaled to controls: 0 for no effect and ±100 for the full control effect; nearly all actives have a fitted effect of over 55% in size
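Growth of hTDP1-complemented DT40 Tdp1-knockout cells is measured by ATP luminescence after at least 48 hr compound exposure at 37 °C, with DMSO substituting for the 20 nM CPT used in the parallel screen.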
* marks the source's active call; other numbers are inactive results; u = inconclusive; x = not tested or not shown; ! = a repeat was not active. Shown are actives, neighbours in structure and some others; about 19% of the full set was active somewhere. Unless noted, calls follow the shape of the dose curve; as a rule, active = well fitted curve in the direction sought with a large enough effect; inconclusive = small, poorly fitted or top-dose-only effect, or another doubt; inactive = no such curve, though single readings can be large; an effect the other way counts as inactive or inconclusive.

SMILES	TGFb SMAD3 inh	HepG2 viability	IL-1B inflam inh	ASM inhibitor	TDP1 cell CPT	DT40 TDP1 no CPT
CCOc1nc(NC(C)C)nc(N2CC3CC(C2)c2cccc(=O)n2C3)n1 (stereo unspecified)	0%	18%	15	5%	18µM*	u
COc1c(C)cc(C(=O)C2CCCN(C3CCOCC3)C2)cc1C (stereo unspecified)	-12%	-4%	34	3%	-16%	-11%
CCN(CC)P(=O)(NC(=O)c1cccn1C)N(CC)CC	17%	39%	4	9%	-6%	-9%
COc1ccccc1-c1nn2c(=O)cc(CN3CCN(C(=O)Nc4ccc(C)cc4Cl)CC3)nc2s1	-1%	-2%	x	x	15µM*	6.5µM*
CCC1(CC)C(=O)NC(=O)N(c2ccccc2)C1=O	2%	-1%	8	0%	8%	2%
COc1ccc(C(CNC(=O)CCc2ccsc2)N(C)C)cc1 (stereo unspecified)	17%	-12%	-18	0%	8%	-12%
Cc1ccc(NC(=O)C2C3CCCC2C3c2ccccc2)c(C)c1 (stereo unspecified)	6%	12%	-1	0%	u	23µM*
CC(C)(C)NC(=S)N1CCn2cccc2C1c1cccnc1 (stereo unspecified)	-3%	13%	0	3%	6%	4%
CCOC(CN1CCN(CC(C)C(=O)c2ccccc2)CC1)c1ccccc1 (stereo unspecified)	x	x	x	x	u	27µM*
C[C@]12CCC3C(CC[C@H]4C[C@H](O)CC[C@]34C)C1[C@@H](O)[C@@H](O)[C@@H]2O (stereo partly specified)	23%	-23%	6	0%	11%	-9%
COC(=O)C1=C(c2ccc(F)cc2F)C[C@@H]2CC[C@H]1N2C(=O)N1CCC(O)CC1	-9%	1%	30	11%	11%	-13%
O=C1NC(=O)C2(Cc3c(nc4ccccn4c3=O)N3CCCCCC32)C(=O)N1Cc1ccccc1 (stereo unspecified)	-2%	-6%	1	0%	21µM*	23µM*
COc1ccc(C2NCc3ccccc3-n3cccc32)cc1 (stereo unspecified)	-23%	-37%	u	2%	u	u
CCCCc1ccc2[nH]cc(CCN)c2c1	u	-75%	-89*	-4%	21µM*	21µM*
O=C1NCCOC(=O)[C@@H](Cc2ccc(F)cc2)CC/C=C/C[C@H]1CC(=O)N(CCO)Cc1ccccc1	-19%	-20%	0	0%	21µM*	u
Cc1cccc(NP(=O)(Oc2ccccc2F)Oc2ccccc2F)c1	13µM*	-60%	-99*	-6%	u	u
COc1cc2c(cc1OC)C1C(=O)c3ccc4c(c3OC1CO2)CC(C(C)C)O4 (stereo unspecified)	u	-24%	-68*	-21%	0.18µM*	0.033µM*
COc1cccc(C(=O)C2CCCN(Cc3cccc(C)n3)C2)c1 (stereo unspecified)	u	-34%	18	6%	18µM*	16µM*
COc1cc(C2Nc3c(C)cc(C)cc3-c3cc(C)nn32)cc(OC)c1O (stereo unspecified)	u	-43%	x	x	5.8µM*	4.1µM*
CC(=O)c1c(O)n(-c2cccc(Cl)c2)c(=O)[nH]c1=O (tested in a mixture with another compound)	-2%	11%	-10	0%	3%	-15%
Cc1ccc(/C=N/n2c(-c3ccccc3)csc2=S)cc1	x	x	x	x	15µM*	u
Cc1nc(NS(=O)(=O)c2cccc([N+](=O)[O-])c2)sc1C(C)(C)C	u	-17%	11	-2%	-7%	4%
COc1cc(NC(=O)c2cccc3c(-c4cccnc4)coc23)cc(OC)c1OC	3%	-22%	-78*	x	3.7µM*	3.3µM*
COc1ccc2c(c1)CC1(CN2C)C(=O)NC(=O)N(CCc2ccccc2)C1=O (stereo unspecified)	15%	-20%	21	-6%	u	5.8µM*
CCc1nnc(NC(=O)CCc2nc(C3=CCN(C)CC3)no2)s1	5%	-7%	-54*	5%	-9%	-17%
SMILES	TGFb SMAD3 inh	HepG2 viability	IL-1B inflam inh	ASM inhibitor	TDP1 cell CPT	DT40 TDP1 no CPT
COC(=O)c1ccc(N2CCN(C)CC2)c([N+](=O)[O-])c1	-17%	1%	-6	-1%	5%	0%
CN(C)C1(CNC(=O)c2ccc(NS(=O)(=O)c3ccc(Cl)c(Cl)c3)cc2)CCCCC1	-7%	-26%	-17	-1%	u	u
CCOC(=O)[C@]12Cc3c(cc(OC)c(OC)c3OC)[C@H]1N(C(C)C)C(=O)c1ccccc12	x	x	-114*	x	23µM*	15µM*
COc1ccc(NC(=O)c2ccccc2SCc2ccccc2)cc1	-7%	-13%	u	x	5.2µM*	4.6µM*
COc1cccc(-c2nn3c(=O)cc(CN4CCN(C(=O)COc5ccccc5C)CC4)nc3s2)c1	-19%	-5%	x	x	u	23µM*
Cc1ccc2nc(-c3ccc(CN4CCC(n5c(=O)[nH]c6ccccc65)CC4)cc3)c(-c3ccccc3)nc2c1	x	x	-74*	x	8.2µM*	12µM*
COC(=O)C(O)(c1ccc(NC(=S)NC(=O)c2ccc(Cl)cc2Cl)cc1)C(F)(F)F (stereo unspecified)	u	-49%	-1	-15%	u	15µM*
CC1Cc2ccccc2N1C(=O)COC(=O)c1ccc(Cl)nc1 (stereo unspecified)	24%	27%	25	-1%	13%	-4%
COc1ccc(OC)c(C(O)C2CCCCN2)c1 (stereo unspecified)	9%	-9%	-6	6%	6%	-11%
COc1ccccc1NC(=O)Cn1c(=O)n(-c2cccc(Cl)c2)c(=O)c2sc3ccccc3c21	0%	3%	x	x	13µM*	6.5µM*
CC(=O)[C@H]1CC[C@H]2[C@@H]3CC[C@@H]4C[C@H](O)CC[C@]4(C)[C@H]3CC[C@]12C	x	x	x	x	-9%	-20%
CC1(Cc2ccc(C(F)(F)F)nc2)C(=O)Nc2cc(-c3ccccc3Cl)ccc21 (stereo unspecified)	-13%	-21%	x	x	16µM*	u
CCCCNC(=O)CN1C(=O)CN=C(c2ccccc2)c2ccccc21	15%	10%	-9	2%	-25%	u
